Hit rate of the full screen: of about 16,000 compounds, about 5,100 (32%) were called active. Inconclusive results (about 25%) are left out. This is one part of the list. Unmarked numbers belong to inactive results. Calls come from the whole dose curve; as a rule, active = well fitted curve in the direction sought with a large enough effect; inconclusive = small, poorly fitted or top-dose-only effect, or effect the other way; inactive = no such curve, though single readings can be large or run the other way.
% is set by controls: 0 for no effect and ±100 for the full control effect.

The target of this assay is Cytochrome P450 3A4 (Homo sapiens) (UniProt P08684). The assay can be described thus: Cytochrome panel assay with activity outcomes. The note with it: recombinant CYP, pro-luciferin dealkylation, luminescence, p450-cyp3a4; series mostly up to 57.1 µM; activity, negative = inhibition: at the top concentration.
Cytochrome P450 3A4 (Homo sapiens), sequence (P08684 whole entry, looked up): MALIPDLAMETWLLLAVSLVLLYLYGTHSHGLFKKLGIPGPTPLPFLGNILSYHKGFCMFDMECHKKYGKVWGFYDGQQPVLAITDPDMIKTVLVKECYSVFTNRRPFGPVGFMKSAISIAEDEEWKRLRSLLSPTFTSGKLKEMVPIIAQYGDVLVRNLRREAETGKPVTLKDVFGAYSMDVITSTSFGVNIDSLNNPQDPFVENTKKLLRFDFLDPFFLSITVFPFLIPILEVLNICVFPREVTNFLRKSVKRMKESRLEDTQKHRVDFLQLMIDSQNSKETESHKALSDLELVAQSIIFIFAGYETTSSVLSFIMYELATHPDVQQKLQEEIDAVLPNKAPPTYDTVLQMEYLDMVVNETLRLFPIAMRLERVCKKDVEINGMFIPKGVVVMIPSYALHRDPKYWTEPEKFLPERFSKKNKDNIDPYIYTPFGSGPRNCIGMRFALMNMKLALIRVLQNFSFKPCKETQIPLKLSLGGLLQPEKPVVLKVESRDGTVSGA
On to `O=C(Nc1cccc2[nH]ncc12)c1ccc(F)cc1`, for which the AC50 is 15.8 µM (active).

As for `O=[N+]([O-])c1ccc2nc(-c3ccccc3)n(OCc3ccc(Cl)cc3)c2c1`, the “activity, negative = inhibition” value was 1.45%.

For the molecule `CC(=O)COC(=O)CCc1nc2ccccc2[nH]c1=O`, the “activity, negative = inhibition” value was 10.3%.

On to `CN(Cc1ccco1)c1ncncc1-c1cccnc1`, for which the AC50 is 2.51 µM (active).

For `CC(=O)NCCNc1ncncc1-c1ccccc1C(F)(F)F`, the AC50 was 1 µM (active).

`COc1ccc(C)cc1NC(=O)CN1CCN(S(=O)(=O)c2ccc(F)cc2)CC1`: the AC50 was 7.94 µM (active).

As for `COc1ccc(C2(CNC(=O)/C=C/c3ccco3)CCCC2)cc1OC`, the AC50 is 3.55 µM (active).

`COc1ccccc1NC(=O)c1sc2ncn(Cc3ccccc3C)c(=O)c2c1C`: the AC50 is 4.47 µM (active).

For `COc1ccc(NC(=O)c2cc(C(C)C)on2)cc1OC`, the “activity, negative = inhibition” value was -5.54%.

On to `CNc1ncnc2c1ncn2[C@@H]1O[C@@H](CO)[C@H](O)[C@@H]1O`, for which the “activity, negative = inhibition” value is -11.5%.

In the case of `OCCNc1ncnc2c1ncn2[C@@H]1O[C@@H](CO)[C@H](O)[C@@H]1O`, the activity, negative = inhibition is -9.88% [at 11.4 µM].

In the case of `O=C(CSc1nc2ccccc2o1)Nc1nc2ccccc2s1`, the activity, negative = inhibition was -7.57% [at 2.29 µM].

Turning to `Cc1cccc(-n2ncc3c(Nc4c(C)n(C)n(-c5ccccc5)c4=O)ncnc32)c1`, the “activity, negative = inhibition” value was -22%.

For the molecule `Cc1ccc(S(=O)(=O)n2c3ccccc3c3nnc(C(=O)c4ccccc4)nc32)cc1`, the concentration at half-maximal activity (AC50) is 3.98 µM (active).

Take `Cn1c(=O)c(-c2ccc(Cl)cc2)nc2cnc(OCc3ccccc3)nc21`: the “activity, negative = inhibition” value is 19.1%.

`Cc1ccc(C(C(=O)NC2CCCCC2)N2CCN(C(=O)c3ccco3)CC2)cc1` (configuration not stated): the activity, negative = inhibition was -19.6% [at 2.29 µM].

As for `NC(=O)CNC(=O)[C@@H]1CC2(CC(c3ccc(Cl)cc3)=NO2)CN1C(=O)c1ccccc1` (some centres not stated), the activity, negative = inhibition is 16.2% [at 2.29 µM].

In the case of `CCOc1cc(CNCCCN2CCOCC2)cc(Br)c1OCC(=O)Nc1cccc(C(F)(F)F)c1`, the concentration at half-maximal activity (AC50) was 4.47 µM (active).

With `COC(=O)N1CCC[C@@]2(CCN(C(=O)Nc3cccc(C#N)c3)C2)C1`, the “activity, negative = inhibition” value is -20.2%.

Take `CC(/C=C/c1ccccc1)=N/NC(=O)CNC(=O)c1ccc2c(c1)OCO2`: the AC50 was 6.31 µM (active).

On to `COC(=O)c1ccc(NC(=O)c2cc3sccc3n2C)cc1`, for which the “activity, negative = inhibition” value was -90.9%.

Regarding `COC(=O)[C@H](CCSC)NC(=O)NCc1ccccc1F`, the AC50 is 15.8 µM (active).

As to `COc1cccc(-c2csc(N3CCN(CC(=O)NNC(=O)c4ccc(Cl)cc4)CC3)n2)c1`, the AC50 was 11.2 µM (active).

In the case of `O=C(CCCn1c(=S)[nH]c2cc3c(cc2c1=O)OCO3)N1CCN(c2ncccn2)CC1`, the AC50 was 2 µM (active).

As for `Nc1ccc(CCNc2ncnc3c2ncn3[C@@H]2O[C@@H](CO)[C@H](O)[C@@H]2O)cc1`, the AC50 is 25.1 µM (active).

With `COC(=O)[C@H](CCSC)NC(=O)C/C=C\[C@@H](C)CO`, the activity, negative = inhibition is -19.4% [at 11.4 µM].

On to `CC[C@H](CO)NCCN[C@@H](CC)CO`, for which the activity, negative = inhibition was 4.95% [at 25.6 µM].

As to `Nc1nc(Cl)cc(N2CCOCC2)n1`, the “activity, negative = inhibition” value is -4.16%.

For the molecule `NC(=O)c1ccc(C2SCC(=O)N2Cc2ccccc2)cc1` (configuration not stated), the “activity, negative = inhibition” value was 8.69%.

On to `C[C@@H]1O[C@@H](n2cc(F)c(=O)[nH]c2=O)[C@H](O)[C@@H]1O`, for which the “activity, negative = inhibition” value was -11.7%.

As for `Nc1cccc(OCc2nc(N)nc(N)c2-c2ccc(Cl)cc2)c1`, the AC50 is 1.58 µM (active).

For `c1ccc(Cc2nnc(Sc3ccccc3)c3ccccc23)cc1`, the AC50 was 12.6 µM (active).

Consider `O=C1NC(=O)C(c2ccccc2[N+](=O)[O-])=C1Nc1ccc(O)c(Cl)c1`, for which the AC50 was 20 µM (active).

For the molecule `Cc1ccc(C(=O)N2C3C=CC(C3)C2(C(F)(F)F)C(F)(F)F)cc1` (configuration not stated), the AC50 is 1.12 µM (active).

Regarding `CN[C@@H]1NC(=O)c2ccccc2N1Cc1ccc(F)cc1`, the activity, negative = inhibition is -12.4% [at 11.4 µM].

In the case of `COc1cccc(-c2cncnc2NCc2cccnc2)c1`, the AC50 was 1.26 µM (active).

In the case of `CCCCN1C(=O)CCC(C(=O)O)C1c1ccccc1` (configuration not stated), the “activity, negative = inhibition” value is 7.8%.

Take `COC(=O)C(NC(=O)c1ccc(F)cc1)(Nc1ncc(S(=O)(=O)c2ccc([N+](=O)[O-])cc2)s1)C(F)(F)F` (configuration not stated): the half-maximal activity concentration (AC50) is 5.01 µM (active).

In the case of `CCn1c(SC)nnc1C1CCN(S(=O)(=O)c2ccc(OC)cc2)CC1`, the “activity, negative = inhibition” value is -23.7%.

As for `O=[N+]([O-])c1ccc(/C=N/N/C(=N/c2ccccn2)c2ccccn2)cc1`, the “activity, negative = inhibition” value was -22.7%.

Regarding `CCCCCn1c(SCc2ccncc2)nc2cc(C(=O)NCc3ccco3)ccc2c1=O`, the AC50 was 0.794 µM (active).

As to `CC(C)c1cccc2nc3c(c([Si](C)(C)C)c12)Cn1c-3cccc1=O`, the AC50 is 10 µM (active).

Consider `COc1ccccc1-c1cc(NCc2cccnc2)ncn1`, for which the AC50 was 5.01 µM (active).

In the case of `CN1CCN(c2ncc3nc(-c4cccc(C#N)c4)c(=O)n(CCC#N)c3n2)CC1`, the “activity, negative = inhibition” value is -11.8%.

As to `O=C(O)CCCCCCCC(=O)O`, the “activity, negative = inhibition” value is 0.705%.

With `c1ncc(-c2ccc3c(c2)OCO3)c(NCCc2cnc[nH]2)n1`, the AC50 is 0.794 µM (active).

For the molecule `O=[N+]([O-])c1cccc(-c2nc(-c3ccncc3)no2)c1`, the half-maximal activity concentration (AC50) is 0.562 µM (active).

Take `CCOC(=O)c1c(-c2ccccc2)csc1NC(=O)c1cccc(N2C(=O)CCC2=O)c1`: the “activity, negative = inhibition” value was 28.3%.

As to `COc1ccc(C(=O)N2CCC3(CCN(C(=O)Nc4cccc(F)c4)CC3)CC2)cc1`, the “activity, negative = inhibition” value is -6.15%.

For `Cc1[nH]n2c(=O)c(C#N)c(-c3ccccc3)nc2c1-c1ccccc1`, the “activity, negative = inhibition” value was -9.5%.

For `CO[C@@H]1COC(=O)[C@H](COCc2ccccc2)NC(=O)C/C=C\[C@@H](C)[C@H](OC)COC(=O)[C@H](COCc2ccccc2)NC(=O)C/C=C\[C@H]1C`, the activity, negative = inhibition was -6.81% [at 11.4 µM].

On to `NC(Cc1ccccc1)=NCC(=O)O`, for which the activity, negative = inhibition was -0.223% [at 11.4 µM].

A word on the AC50: it is the concentration giving half of the maximal activity seen.

Values taken from PubChem BioAssay AID1851 (National Center for Advancing Translational Sciences (NCATS), 2009).
